Source: PubChem (several laboratories)
Mdm2 MdmX PPI: inhibitors of human Mdm2/MdmX interaction | SaOS-2 split-luciferase Mdm2/MdmX complementation, luminescence | O15151+Q00987 | 3% of 330,000 active | inhibition, % at 8 µM;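 active = inhibition of at least 50% at 8 µM in the primary screen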
Target sequence (O15151 whole entry, looked up): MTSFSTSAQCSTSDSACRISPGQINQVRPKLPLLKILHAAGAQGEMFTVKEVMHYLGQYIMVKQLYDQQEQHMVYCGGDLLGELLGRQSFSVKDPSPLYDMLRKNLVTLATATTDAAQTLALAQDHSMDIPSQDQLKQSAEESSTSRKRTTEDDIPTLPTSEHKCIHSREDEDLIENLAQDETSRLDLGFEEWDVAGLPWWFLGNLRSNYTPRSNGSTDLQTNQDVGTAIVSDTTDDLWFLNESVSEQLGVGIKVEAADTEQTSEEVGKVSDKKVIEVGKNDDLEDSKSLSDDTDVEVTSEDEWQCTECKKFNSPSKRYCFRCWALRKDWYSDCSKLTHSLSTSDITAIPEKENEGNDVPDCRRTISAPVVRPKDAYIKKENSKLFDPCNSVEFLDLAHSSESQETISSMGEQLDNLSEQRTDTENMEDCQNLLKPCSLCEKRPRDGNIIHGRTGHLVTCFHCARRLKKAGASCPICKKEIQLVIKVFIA
Target sequence (Q00987 whole entry, looked up): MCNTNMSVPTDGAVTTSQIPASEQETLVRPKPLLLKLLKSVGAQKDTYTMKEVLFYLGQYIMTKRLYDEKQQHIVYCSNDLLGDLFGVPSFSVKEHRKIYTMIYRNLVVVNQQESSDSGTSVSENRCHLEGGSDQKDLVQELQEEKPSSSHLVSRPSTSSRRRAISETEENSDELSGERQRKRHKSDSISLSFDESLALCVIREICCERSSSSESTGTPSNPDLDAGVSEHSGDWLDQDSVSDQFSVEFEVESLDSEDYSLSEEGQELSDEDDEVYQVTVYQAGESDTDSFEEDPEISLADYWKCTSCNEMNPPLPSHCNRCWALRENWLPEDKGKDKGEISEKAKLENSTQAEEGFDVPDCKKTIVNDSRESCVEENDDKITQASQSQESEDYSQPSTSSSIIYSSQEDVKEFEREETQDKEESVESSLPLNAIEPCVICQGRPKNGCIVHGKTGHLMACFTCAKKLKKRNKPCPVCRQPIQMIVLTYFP
Shn3 3UTR inh: inhibitors of Schnurri-3 3'UTR reporter in osteoblasts. Clone20 osteoblast Shn3 3'UTR firefly luciferase, 24 h. inhibition, % at 12.5 µM. 0.52% of 360,000 active;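 active = mean inhibition of at least 75% with every replicate also reaching 75%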
CSC inhib: blocks cancer stem cells; AID 2717; cancer stem cell-like cells viability, luminescence; 1.1% of 300,000 active; inhibition, % at 7.5 µM; in the data active = inhibition above about 75%; tested in HMLE shEcad cells
PAX8 reporter: PAX8 transcriptional activity inhibition; RMG-I TPO-luciferase reporter, SteadyGlo, 24 h; inhibition, % at 12.6 µM; 1.2% of 360,000 active; AID 652154;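 active = mean replicate inhibition at least 60% with every replicate also reaching 60%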;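 note: luciferase light reporting Pax8 driven TPO promoter activity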
Beta apoptosis: beta cell apoptosis inhibition. INS-1E cytokine-induced death, ATP luminescence, 48 h; percent of positive-control rescue, neutral wells zero. protection from apoptosis, % (test concentration not listed). AID 435005. 0.8% of 300,000 active;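 active = Every replicate reaches about 75%, or at least half do and their mean reaches it too, limit read from the data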;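 note: higher means more ATP so stronger rescue from cytokine killing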
Gli-Sufu block: antagonists of Gli-Sufu signaling; Sufu-KO-LIGHT fibroblasts, Gli luciferase reporter luminescence; inhibition, % at 5 µM; 0.74% of 340,000 active; AID 588413;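 active = inhibition above about 55%, limit read from the data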
Mdm2-MdmX conf: confirmation of human Mdm2/MdmX interaction inhibitors. shares compounds with Mdm2 MdmX PPI. Mdm2-MdmX binding, luminescent assay. inhibition, % at 8 µM. 55% of 10,000 active; in the data active = inhibition above about 40%
FLuc counter: counter-screen for Mdm2/MdmX inhibitors: full-length luciferase | 77% of 6,200 active | shares compounds with Mdm2 MdmX PPI | SaOS-2 full-length luciferase counterscreen, luminescence | inhibition, % at 8 µM | AID 504607;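 active = mean inhibition at 8 µM reaching about 37%, which flags the compound as non-specific, limit read from the data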;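 note: p53-null SaOS-2 cells with luciferase driven by a doxycycline-inducible promoter; compound on cells about two nights before reading with doxycycline added after day one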
Hits are given with their value; i = inactive; nt = no result shown. In the library only some 4% were active in any assay of this set; here they are far more common.

SMILES	Mdm2 MdmX PPI	Shn3 3UTR inh	CSC inhib	PAX8 reporter	Beta apoptosis	Gli-Sufu block	Mdm2-MdmX conf	FLuc counter
O=C(Nc1cccc(-c2csc(Nc3ccc(Cl)cc3)n2)c1)c1cc([N+](=O)[O-])cc(C(F)(F)F)c1	85	i	108	79	i	i	i	nt
CCOC(=O)Cn1c(=NC(=O)c2nc3ccccc3s2)sc2cc(S(N)(=O)=O)ccc21	62.5	i	i	i	i	i	i	nt
C[C@@H]1CN([C@@H](C)CO)C(=O)c2cc(NS(=O)(=O)c3ccc(Cl)cc3)ccc2O[C@H]1CN(C)CC1CC1	nt	nt	nt	i	nt	nt	nt	nt
CC(C)NC(=O)Nc1ccc2c(c1)CC(=O)N([C@H](C)CO)C[C@@H](C)[C@H](CN(C)CC1CCCCC1)O2	nt	nt	nt	i	nt	nt	nt	nt
C=CC[C@@H](CC(=O)N[C@H](CO)Cc1ccccc1)C(=O)N[C@H](COC(=O)[C@@H](CC=C)Cc1ccc(F)cc1)Cc1c[nH]c2ccccc12	81.1	i	i	87.7	i	i	49.4	37.0
COC(=O)c1ccc2nc(-c3ccc4c(c3)OCO4)cn2c1	i	i	i	i	i	i	nt	nt
CCCCc1nnc(NC(=O)CCS(=O)(=O)Cc2ccccc2)s1	i	i	i	i	i	i	nt	nt
COc1c(OC)c(O)c2c(=O)cc(-c3c(O)cccc3O)oc2c1OC	i	i	i	nt	nt	i	nt	nt
NC(N)=Nc1nc(-c2ccccc2)c2ccccc2n1	62	i	i	i	nt	i	i	nt
O=C(Nc1ccc2c(c1)[C@@H]1C[C@@H](CC(=O)N3CCOCC3)O[C@@H](CO)[C@@H]1O2)Nc1ccccc1F	nt	nt	nt	i	nt	nt	nt	nt
O=C(C[C@H]1CC[C@H]2[C@@H](COC[C@H](O)CN2Cc2cc(F)cc(F)c2)O1)Nc1nccs1	nt	nt	nt	i	nt	nt	nt	nt
Cc1ccc(-c2ccc3c(c2)O[C@@H](CN(C)C)[C@@H](C)CN([C@@H](C)CO)S3(=O)=O)cc1	nt	nt	nt	i	nt	nt	nt	nt
NC(N)=N/N=C/c1ccc(Br)cc1	54	i	i	i	i	i	58	57
CCOCc1nnc(NC(=O)c2c(-c3ccccc3)noc2C)s1	i	i	nt	i	nt	i	nt	nt
C=CCC[C@@H](Cc1ccc(F)cc1)C(=O)OC[C@H](Cc1c[nH]c2ccccc12)NC(=O)[C@H](CC=C)CC(=O)NCCO	54.3	i	nt	i	i	i	i	nt
COCCN1C(=S)N[C@@H](c2cccc(F)c2)C(C(=O)OC)=C1C	59	nt	i	nt	i	nt	i	nt
CCOC(=O)c1c(NC(=O)CSc2nc3ccc(C)cc3[nH]2)sc2c1CC(C)(C)NC2(C)C	75.5	i	77.8	i	i	i	47.5	68.7
C[C@@H]1CN([C@@H](C)CO)C(=O)c2cc(C3=CCCC3)cnc2O[C@H]1CN(C)S(C)(=O)=O	nt	nt	nt	i	nt	nt	nt	nt
Cc1ccc(C2CC(C(F)F)n3ncc(C(=O)Nc4c(C)nn(Cc5c(F)cccc5Cl)c4C)c3N2)cc1 (stereo not given)	70	i	i	i	i	i	i	nt
O=S(=O)(N[C@@H]1CC[C@H](CCn2cc(C3(O)CCCC3)nn2)O[C@H]1CO)c1ccc(F)cc1	nt	nt	nt	i	nt	nt	nt	nt
COc1cccc(/C=N/NC(=O)c2[nH]c(C)c(C(=O)N/N=C/c3cccc(OC)c3O)c2C)c1O	62	i	93	nt	i	i	43	70
O=C(C1CCCC1)N1CC2(C1)[C@@H](c1ccccc1)[C@@H](CO)N2Cc1ccccc1F	nt	nt	nt	i	nt	nt	nt	nt
CCNC(=O)[C@@H]1[C@@H](CO)[C@@H]2Cn3c(ccc(C4=CCCC4)c3=O)[C@H]1N2Cc1cccnc1	nt	nt	nt	i	nt	nt	nt	nt
Cc1ccc(O)c(NC(=O)c2cc3nc4c(c(C(F)(F)F)n3n2)CCc2ccccc2-4)c1	80	i	i	nt	i	i	i	80
CCCc1cn(CC[C@H]2CC[C@H](NC(=O)C3CCCC3)[C@@H](CO)O2)nn1	nt	nt	nt	i	nt	nt	nt	nt
COC(=O)c1c(NC(=O)COC(=O)c2ccc(NC(=O)CC#N)cc2)sc2c1CCCCC2	64	i	i	i	i	i	i	nt
CCCNC(=O)Nc1ccc2c(c1)OC[C@H](C)N(C(=O)C1CC1)C[C@@H](C)[C@H](OC)CN(C)C2=O	nt	nt	nt	i	nt	nt	nt	nt
CN(C)c1ccnc2sc(C(=O)c3ccc(Br)cc3)c(N)c12	i	i	i	i	i	i	nt	nt
